Data from PubChem BioAssay AID1159580 (chemical genetic matrix, 2015).
Out of some 5,500 compounds screened, about 2,000 (36%) were called active. Roughly 18% stayed inconclusive and do not appear here. No stated cut-off is given here; in the data, active means normalized growth mostly below about 0.91 (no sharp cut-off); inconclusive means no clear call, values can overlap the other calls; inactive means mostly above about 0.92. The list shows a part of the results.

Assay: chemical genetic growth profiling, strain panel (AID 1159580);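 further: tested at 20 µM; growth read once vehicle control cultures reached saturation at 30 °C; 1 = growth at the plate median or of vehicle wells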
Conditions: growth OD

Measured: normalized growth

NC(=O)NC(=O)Cc1ccccc1
inactive: S. cerevisiae deletion strains, locus YJR075W, strain HOC1, stronger effect = lower value 1.01 | S. cerevisiae deletion strains, locus YKL009W, strain mrt4, stronger effect = lower value 0.99 | S. cerevisiae deletion strains, locus YKL068W, stronger effect = lower value 0.998 | S. cerevisiae deletion strains, locus YKL085W, strain MDH1 (second series), stronger effect = lower value 0.994 | S. cerevisiae deletion strains, locus YKL085W, strain MDH1, stronger effect = lower value 0.994 | S. cerevisiae deletion strains, locus YKL160W, strain elf1, stronger effect = lower value 0.941 | S. cerevisiae deletion strains, locus YKL190W, strain CNB1, stronger effect = lower value 1.03 | S. cerevisiae deletion strains, locus YKR001C, strain vps1, stronger effect = lower value 0.994 | S. cerevisiae deletion strains, locus YKR026C, strain gcn3, stronger effect = lower value 0.993 | S. cerevisiae deletion strains, locus YKR091W, strain srl3, stronger effect = lower value 0.98 | S. cerevisiae deletion strains, locus YLL001W, strain dnm1, stronger effect = lower value 1.02 | S. cerevisiae deletion strains, locus YLL026W, stronger effect = lower value 0.984 | S. cerevisiae deletion strains, locus YLL041C, strain sdh2, stronger effect = lower value 1 | S. cerevisiae deletion strains, locus YLR027C, strain aat2, stronger effect = lower value 0.988 | S. cerevisiae deletion strains, locus YLR039C, strain RIC1, stronger effect = lower value 1.02 | S. cerevisiae deletion strains, locus YLR058C, strain SHM2, stronger effect = lower value 1.01 | S. cerevisiae deletion strains, locus YLR102C, strain apc9, stronger effect = lower value 0.999 | S. cerevisiae deletion strains, locus YLR113W, strain HOG1, stronger effect = lower value 1.01 | S. cerevisiae deletion strains, locus YLR221C, strain rsa3, stronger effect = lower value 1.03 | S. cerevisiae deletion strains, locus YLR258W, strain gsy2, stronger effect = lower value 0.977 | S. cerevisiae deletion strains, locus YLR262C, strain YPT6 (second series), stronger effect = lower value 0.99 | S. cerevisiae deletion strains, locus YLR262C, strain YPT6, stronger effect = lower value 1.05 | S. cerevisiae deletion strains, locus YLR268W, strain sec22, stronger effect = lower value 0.985 | S. cerevisiae deletion strains, locus YLR320W, strain mms22, stronger effect = lower value 1.02 | S. cerevisiae deletion strains, locus YLR330W, strain CHS5, stronger effect = lower value 1.01 | S. cerevisiae deletion strains, locus YLR342W, strain FKS1 (second series), stronger effect = lower value 1.05 | S. cerevisiae deletion strains, locus YLR342W, strain FKS1, stronger effect = lower value 0.999 | S. cerevisiae deletion strains, locus YLR357W, strain rsc2, stronger effect = lower value 0.949 | S. cerevisiae deletion strains, locus YLR370C, strain arc18, stronger effect = lower value 0.966 | S. cerevisiae deletion strains, locus YLR371W, strain rom2, stronger effect = lower value 0.997 | S. cerevisiae deletion strains, locus YLR384C, strain iki3, stronger effect = lower value 0.982 | S. cerevisiae deletion strains, locus YLR418C, strain cdc73, stronger effect = lower value 0.998 | S. cerevisiae deletion strains, locus YML016C, strain PPZ1, stronger effect = lower value 1.01 | S. cerevisiae deletion strains, locus YML032C, strain rad52, stronger effect = lower value 1 | S. cerevisiae deletion strains, locus YML120C, strain ndi1, stronger effect = lower value 1.01 | S. cerevisiae deletion strains, locus YML124C, strain tub3, stronger effect = lower value 0.996 | S. cerevisiae deletion strains, locus YMR058W, strain fet3, stronger effect = lower value 0.978 | S. cerevisiae deletion strains, locus YMR078C, strain ctf18, stronger effect = lower value 0.997 | S. cerevisiae deletion strains, locus YMR125W, strain sto1, stronger effect = lower value 0.957 | S. cerevisiae deletion strains, locus YMR129W, stronger effect = lower value 0.966 | S. cerevisiae deletion strains, locus YMR205C, strain PFK2, stronger effect = lower value 1.01 | S. cerevisiae deletion strains, locus YMR223W, strain ubp8, stronger effect = lower value 1.01 | S. cerevisiae deletion strains, locus YMR231W, strain pep5, stronger effect = lower value 1 | S. cerevisiae deletion strains, locus YMR263W, strain SAP30, stronger effect = lower value 1.01 | S. cerevisiae deletion strains, locus YMR307W, strain GAS1, stronger effect = lower value 1.08 | S. cerevisiae deletion strains, locus YNL067W, strain RPL9B, stronger effect = lower value 1.02 | S. cerevisiae deletion strains, locus YNL071W, strain lat1, stronger effect = lower value 0.995 | S. cerevisiae deletion strains, locus YNL128W, strain TEP1, stronger effect = lower value 1 | S. cerevisiae deletion strains, locus YNL153C, strain GIM3, stronger effect = lower value 1.03 | S. cerevisiae deletion strains, locus YNL183C, strain NPR1, stronger effect = lower value 0.94 | S. cerevisiae deletion strains, locus YNL209W, strain ssb2, stronger effect = lower value 0.975 | S. cerevisiae deletion strains, locus YNL233W, strain BNI4, stronger effect = lower value 1.01 | S. cerevisiae deletion strains, locus YNL248C, strain rpa49, stronger effect = lower value 0.917 | S. cerevisiae deletion strains, locus YNL250W, strain rad50, stronger effect = lower value 0.992 | S. cerevisiae deletion strains, locus YNL271C, strain bni1, stronger effect = lower value 0.992 | S. cerevisiae deletion strains, locus YNL298W, strain CLA4, stronger effect = lower value 1 | S. cerevisiae deletion strains, locus YNL307C, strain MCK1, stronger effect = lower value 0.994 | S. cerevisiae deletion strains, locus YNL322C, strain KRE1 (second series), stronger effect = lower value 0.965 | S. cerevisiae deletion strains, locus YNL322C, strain KRE1, stronger effect = lower value 1.01 | S. cerevisiae deletion strains, locus YNR049C, strain mso1, stronger effect = lower value 0.962 | S. cerevisiae deletion strains, locus YNR052C, strain pop2, stronger effect = lower value 0.989 | S. cerevisiae deletion strains, locus YOL006C, strain TOP1, stronger effect = lower value 1.14 | S. cerevisiae deletion strains, locus YOL012C, strain htz1 1.28 | S. cerevisiae deletion strains, locus YOL147C, strain pex11, stronger effect = lower value 0.997 | S. cerevisiae deletion strains, locus YOR001W, strain rrp6, stronger effect = lower value 1.02 | S. cerevisiae deletion strains, locus YOR061W, strain CKA2, stronger effect = lower value 1 | S. cerevisiae deletion strains, locus YOR069W, strain VPS5, stronger effect = lower value 1 | S. cerevisiae deletion strains, locus YOR070C, strain gyp1, stronger effect = lower value 0.996 | S. cerevisiae deletion strains, locus YOR080W, strain dia2, stronger effect = lower value 0.986 | S. cerevisiae deletion strains, locus YOR083W, strain WHI5, stronger effect = lower value 0.913 | S. cerevisiae deletion strains, locus YOR106W, strain vam3, stronger effect = lower value 0.96 | S. cerevisiae deletion strains, locus YOR136W, strain idh2, stronger effect = lower value 0.995 | S. cerevisiae deletion strains, locus YOR144C, strain elg1, stronger effect = lower value 0.994 | S. cerevisiae deletion strains, locus YOR184W, strain ser1, stronger effect = lower value 0.988 | S. cerevisiae deletion strains, locus YOR231W, strain MKK1, stronger effect = lower value 0.988 | S. cerevisiae deletion strains, locus YOR265W, strain rbl2, stronger effect = lower value 0.99 | S. cerevisiae deletion strains, locus YOR270C, strain vph1, stronger effect = lower value 0.979 | S. cerevisiae deletion strains, locus YOR290C, strain snf2, stronger effect = lower value 0.936 | S. cerevisiae deletion strains, locus YOR316C, strain cot1, stronger effect = lower value 0.994 | S. cerevisiae deletion strains, locus YPL051W, strain arl3, stronger effect = lower value 0.974 | S. cerevisiae deletion strains, locus YPL055C, strain LGE1, stronger effect = lower value 1.08 | S. cerevisiae deletion strains, locus YPL078C, strain atp4, stronger effect = lower value 0.955 | S. cerevisiae deletion strains, locus YPL106C, strain sse1, stronger effect = lower value 0.992 | S. cerevisiae deletion strains, locus YPL240C, strain hsp82, stronger effect = lower value 0.997 | S. cerevisiae deletion strains, locus YPL241C, strain CIN2, stronger effect = lower value 1.03 | S. cerevisiae deletion strains, locus YPL256C, strain CLN2, stronger effect = lower value 0.96 | S. cerevisiae deletion strains, locus YPR119W, strain clb2, stronger effect = lower value 1 | S. cerevisiae deletion strains, locus YPR141C, strain kar3, stronger effect = lower value 0.988 | S. cerevisiae deletion strains, locus YPR163C, strain tif3, stronger effect = lower value 0.995 | S. cerevisiae deletion strains, locus YPR167C, strain met16, stronger effect = lower value 0.996 | S. cerevisiae deletion strains, strain wtn01, stronger effect = lower value 0.976 | S. cerevisiae strains, strain wild type, stronger effect = lower value 1.06
